Assay results taken from PubChem BioAssay AID1159580 (chemical genetic matrix, 2015).
Where “and” joins values, the source holds several entries; their conditions need not be identical. Equal values may be shown once. About 2,000 (36%) of roughly 5,500 compounds were called active. Not shown: some 18% with an inconclusive outcome. No stated cut-off is given here; in the data, active means normalized growth mostly below about 0.91 (no sharp cut-off); inconclusive means no clear call, values can overlap the other calls; inactive means mostly above about 0.92. This is one part of the list.

Test: chemical genetic growth profiling, strain panel (AID 1159580);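 further: tested at 20 µM; growth read once vehicle control cultures reached saturation at 30 °C; 1 = growth at the plate median or of vehicle wells; lower values mean less growth of the strain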
Conditions: S. cerevisiae deletion strains, growth OD

Measured: normalized growth

C[C@@H](CO)NC(=O)C1C=C2c3cccc4[nH]cc(c34)C[C@H]2N(C)C1 (stereo partly specified)
inactive: locus YAL013W, strain DEP1, active compounds read low 1.02 | locus YAL021C, strain ccr4, active compounds read low 1.01 | locus YAL026C, strain drs2, active compounds read low 0.989 | locus YAL030W, strain snc1, active compounds read low 1.03 | locus YBL061C, strain skt5, active compounds read low 1.02 | locus YBR009C, strain hhf1, active compounds read low 0.979 | locus YBR021W, strain FUR4, active compounds read low 0.963 | locus YBR023C, strain chs3, active compounds read low 1.01 | locus YBR171W, strain sec66, active compounds read low 1.02 | locus YBR229C, strain ROT2, active compounds read low 0.997 | locus YBR231C, strain swc5, active compounds read low 1.02 | locus YBR279W, strain paf1, active compounds read low 1 | locus YCL011C, strain gbp2, active compounds read low 0.991 | locus YCL016C, strain dcc1, active compounds read low 0.955 | locus YCL029C, strain bik1, active compounds read low 0.986 | locus YCL069W, strain vba3, active compounds read low 1.01 | locus YCR088W, strain abp1, active compounds read low 1.01 | locus YDL005C, strain med2, active compounds read low 1.02 | locus YDL035C, strain GPR1, active compounds read low 1.03 | locus YDL040C, strain nat1, active compounds read low 1.01 | locus YDL074C, strain BRE1, active compounds read low 1.08 | locus YDL101C, strain DUN1, active compounds read low 0.996 | locus YDL134C, strain PPH21, active compounds read low 0.995 | locus YDL185W, strain tfp1, active compounds read low 0.983 | locus YDL192W, strain arf1, active compounds read low 0.994 | locus YDR001C, strain nth1, active compounds read low 1 | locus YDR069C, strain doa4, active compounds read low 1.04 | locus YDR101C, strain arx1, active compounds read low 0.997 | locus YDR137W, strain rgp1, active compounds read low 0.984 | locus YDR150W, strain NUM1, active compounds read low 0.987 | locus YDR159W, strain sac3, active compounds read low 0.937 | locus YDR162C, strain NBP2, active compounds read low 1.02 | locus YDR195W, strain ref2 1.01 | locus YDR297W, strain sur2, active compounds read low 1.03 | locus YDR318W, strain mcm21, active compounds read low 0.994 | locus YDR334W, strain swr1, active compounds read low 1 | locus YDR335W, strain msn5, active compounds read low 1.01 | locus YDR388W, active compounds read low 0.998 | locus YDR392W, strain spt3, active compounds read low 0.942 | locus YDR502C, strain sam2, active compounds read low 0.996 | locus YEL003W, strain gim4, active compounds read low 1.03 | locus YEL037C, strain rad23, active compounds read low 1.01 | locus YEL061C, strain CIN8 (second series), active compounds read low 1 | locus YEL061C, strain CIN8, active compounds read low 1.01 | locus YER015W, strain faa2, active compounds read low 1.01 | locus YER016W, strain bim1, active compounds read low 0.994 | locus YER110C, active compounds read low 0.99 | locus YER111C, strain swi4, active compounds read low 1 | locus YER155C, strain BEM2 (second series), active compounds read low 1.08 | locus YER155C, strain BEM2, active compounds read low 1 | locus YER167W, strain BCK2, active compounds read low 0.99 | locus YFR010W, strain ubp6, active compounds read low 1.01 | locus YGL078C, strain dbp3, active compounds read low 0.995 | locus YGL086W, strain mad1, active compounds read low 0.987 | locus YGL167C, strain pmr1, active compounds read low 1.03 | locus YGL173C, strain kem1, active compounds read low 1.04 | locus YGL227W, strain vid30, active compounds read low 1.01 | locus YGL240W, strain doc1, active compounds read low 1.04 | locus YGL248W, strain PDE1, active compounds read low 0.993 | locus YGL253W, strain hxk2, active compounds read low 0.985 | locus YGR078C, strain PAC10, active compounds read low 1.03 | locus YGR135W, strain pre9, active compounds read low 1.01 | locus YGR229C, strain SMI1, active compounds read low 1.06 | locus YGR252W, strain gcn5, active compounds read low 0.977 | locus YHR013C, strain ard1, active compounds read low 1 | locus YHR027C, strain rpn1, active compounds read low 1.01 | locus YHR030C, strain SLT2, active compounds read low 0.991 and 1.04 | locus YHR079C, strain IRE1 (second series), active compounds read low 0.991 | locus YHR079C, strain IRE1, active compounds read low 1.04 | locus YHR094C, strain hxt1, active compounds read low 0.991 | locus YHR129C, strain ARP1, active compounds read low 0.999 | locus YHR142W, strain chs7, active compounds read low 0.99 | locus YHR200W, strain rpn10, active compounds read low 0.988 | locus YIL066C, strain RNR3, active compounds read low 1 | locus YIL073C, strain SPO22, active compounds read low 0.949 | locus YIL125W, strain kgd1, active compounds read low 0.99 | locus YIR030C, strain dcg1, active compounds read low 0.994 | locus YJL092W, strain hpr5, active compounds read low 1.03 | locus YJL095W, strain BCK1 (second series), active compounds read low 1.03 | locus YJL095W, strain BCK1, active compounds read low 1.05 and 1.04 | locus YJL115W, strain asf1, active compounds read low 1.01 | locus YJL129C, strain trk1, active compounds read low 1.02 | locus YJL134W, strain LCB3, active compounds read low 0.997 | locus YJL154C, strain vps35, active compounds read low 1.01 | locus YJL164C, strain tpk1, active compounds read low 0.989 | locus YJL166W, strain qcr8, active compounds read low 1.03 | locus YJL168C, strain set2, active compounds read low 0.998 | locus YJL187C, strain SWE1 (second series), active compounds read low 1 | locus YJL187C, strain SWE1, active compounds read low 1.02 | locus YJR043C, strain POL32, active compounds read low 0.995 | locus YJR066W, strain TOR1, active compounds read low 1.01
